Experimental data as given in PubChem BioAssay.
Activity calls are given as the source filed them.

What was measured:
[1] = optical density shifts of acrAB sulA E. coli – strain DRC41, OD650, 48 h, E. coli filamentation inducer project, primary screen (AID 1152); details: higher = more signal, called active from +8 up or from −8 down;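 further: E. coli MC1000 strain DRC41 lacking acrAB efflux pump and sulA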
[2] = probe aLefty1 binding on compound microarray – biochemical, small-molecule microarray, 635/667 nm fluorescence, primary screen (AID 1153); details: higher = more signal;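 further: score merges spot fluorescence with signal-to-noise ratio from the scanned slide images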
[3] = plasmodial surface anion channel blockers, osmotic lysis – cell-based, P. falciparum Indochina, OD700, 1 h, primary screen (AID 1154); details: P. falciparum Indochina infected RBC osmotic lysis, higher = more signal, called active from +8 up or from −8 down
[4] = plasmodial surface anion channel blockers, osmotic lysis – cell-based, P. falciparum Indochina, OD700, 2 h, primary screen (AID 1155);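 further: lysis reports solute entry through the parasite surface anion channel PSAC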; details: P. falciparum Indochina infected erythrocytes, higher = more signal, called active from +8 up or from −8 down
[5] = changes in parasitized red cell lysis, either direction – P. falciparum Indochina, OD700, 3 h, PSAC antagonist project, primary screen (AID 1156); details: P. falciparum-infected erythrocytes, osmotic lysis, higher = more signal, called active from +8 up or from −8 down
[6] = plasmodial surface anion channel blockers, osmotic lysis – cell-based, P. falciparum Indochina, OD700, 18 h, primary screen (AID 1157); details: P. falciparum Indochina infected erythrocytes, osmotic lysis OD700, 18 h; higher = more signal, called active from +8 up or from −8 down
[7] = S6 kinase pathway phospho-S6 level changes – cell-based, A549, cytoblot, luminescence, serum-stimulated, primary screen (AID 1158); details: 5 h, higher = more signal;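 further: serum-stimulated A549 lung adenocarcinoma cells; signal is phosphorylated S6 detected by cytoblot immunostaining with HRP secondary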
[8] = target: NADPH oxidase 2 (Homo sapiens) (UniProt P04839); test: compounds shifting NOX2 Amplex Red fluorescence – cell-based, HEK293-NOX2, PMA-stimulated, NOX inhibitor project, primary screen (AID 1159); details: 45 min, higher = more signal, called active from +8 up or from −8 down; further: test concentration not given here
[9] = target: NADPH oxidase 4 (Homo sapiens) (UniProt Q9NPH5); test: compounds shifting NOX4 Amplex Red fluorescence – cell-based, HEK293-NOX4, tetracycline-induced, NOX inhibitor project, primary screen (AID 1160); details: HEK293-NOX4, Amplex Red H2O2 fluorescence, 45 min; higher = more signal, called active from +8 up or from −8 down
[10] = target: NADPH oxidase 5 (Homo sapiens) (UniProt Q96PH1); test: compounds shifting NOX5 Amplex Red fluorescence – cell-based, HEK293-NOX5, NOX inhibitor project, primary screen (AID 1161); details: HEK293-NOX5, ionomycin, 45 min, higher = more signal
Sequence of NADPH oxidase 5 (Homo sapiens) (Q96PH1 whole entry, looked up): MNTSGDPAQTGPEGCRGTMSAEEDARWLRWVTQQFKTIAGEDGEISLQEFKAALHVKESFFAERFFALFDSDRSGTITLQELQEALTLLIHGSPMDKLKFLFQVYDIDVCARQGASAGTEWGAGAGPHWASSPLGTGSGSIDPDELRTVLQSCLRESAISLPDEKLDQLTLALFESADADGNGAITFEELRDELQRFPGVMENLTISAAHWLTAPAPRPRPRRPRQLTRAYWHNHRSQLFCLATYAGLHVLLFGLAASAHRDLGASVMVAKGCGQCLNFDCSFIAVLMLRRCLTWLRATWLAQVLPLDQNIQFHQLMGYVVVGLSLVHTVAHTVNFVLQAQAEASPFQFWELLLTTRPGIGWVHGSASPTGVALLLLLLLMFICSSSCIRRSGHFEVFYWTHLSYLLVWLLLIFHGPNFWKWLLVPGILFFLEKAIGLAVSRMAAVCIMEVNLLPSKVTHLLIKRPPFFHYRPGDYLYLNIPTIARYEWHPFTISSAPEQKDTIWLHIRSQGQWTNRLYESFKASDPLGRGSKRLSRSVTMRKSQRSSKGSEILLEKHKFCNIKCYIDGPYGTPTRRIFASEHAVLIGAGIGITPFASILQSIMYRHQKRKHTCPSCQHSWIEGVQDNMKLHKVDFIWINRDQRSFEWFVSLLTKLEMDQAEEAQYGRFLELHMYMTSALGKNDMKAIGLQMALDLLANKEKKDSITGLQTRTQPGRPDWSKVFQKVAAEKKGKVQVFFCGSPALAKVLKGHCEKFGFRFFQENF

Sequence of NADPH oxidase 2 (Homo sapiens) (P04839 whole entry, looked up): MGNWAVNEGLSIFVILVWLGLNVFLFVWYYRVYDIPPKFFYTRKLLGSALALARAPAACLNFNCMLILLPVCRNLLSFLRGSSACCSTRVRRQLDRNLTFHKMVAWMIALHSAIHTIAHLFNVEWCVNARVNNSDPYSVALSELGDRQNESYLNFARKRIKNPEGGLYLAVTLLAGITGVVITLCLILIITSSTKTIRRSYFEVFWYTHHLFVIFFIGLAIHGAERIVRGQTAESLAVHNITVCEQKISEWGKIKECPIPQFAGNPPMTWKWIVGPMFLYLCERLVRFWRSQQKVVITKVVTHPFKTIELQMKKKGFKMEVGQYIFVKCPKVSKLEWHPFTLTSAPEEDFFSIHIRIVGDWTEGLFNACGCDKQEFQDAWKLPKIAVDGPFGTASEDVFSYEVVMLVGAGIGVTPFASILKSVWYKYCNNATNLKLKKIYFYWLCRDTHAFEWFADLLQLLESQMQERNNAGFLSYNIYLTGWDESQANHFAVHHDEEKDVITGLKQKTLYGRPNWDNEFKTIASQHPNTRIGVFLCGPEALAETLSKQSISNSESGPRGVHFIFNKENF
Sequence of NADPH oxidase 4 (Homo sapiens) (Q9NPH5 whole entry, looked up): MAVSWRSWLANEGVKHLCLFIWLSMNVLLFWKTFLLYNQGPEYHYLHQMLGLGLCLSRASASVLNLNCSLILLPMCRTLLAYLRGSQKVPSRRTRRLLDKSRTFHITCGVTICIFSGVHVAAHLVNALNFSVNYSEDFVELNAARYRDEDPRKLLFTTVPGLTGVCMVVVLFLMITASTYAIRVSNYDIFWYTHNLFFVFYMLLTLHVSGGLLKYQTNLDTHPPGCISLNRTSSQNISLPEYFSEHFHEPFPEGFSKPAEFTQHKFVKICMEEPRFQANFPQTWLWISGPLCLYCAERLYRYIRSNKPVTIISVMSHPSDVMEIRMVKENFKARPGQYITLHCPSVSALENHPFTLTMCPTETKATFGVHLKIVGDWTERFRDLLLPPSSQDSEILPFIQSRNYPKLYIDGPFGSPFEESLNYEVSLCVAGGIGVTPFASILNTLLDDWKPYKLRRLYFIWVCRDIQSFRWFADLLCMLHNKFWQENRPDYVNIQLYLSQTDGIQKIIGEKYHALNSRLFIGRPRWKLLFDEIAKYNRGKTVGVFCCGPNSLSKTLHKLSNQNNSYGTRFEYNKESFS

| SMILES | z-score [1] | composite z-score [2] | z-score [3] | z-score [4] | z-score [5] | z-score [6] | z-score [7] | z-score [8] | z-score [9] | z-score [10] |
| --- | --- | --- | --- | --- | --- | --- | --- | --- | --- | --- |
| COc1ccc(C(=O)Nc2ccc(CN3C(=O)[C@@]4(O[C@@H](CC(=O)N(CCO)Cc5ccccc5)[C@H]([Si](C)(C)c5ccc(OC)cc5)[C@H]4C)c4ccccc43)cc2)cc1 | 1.73 (inactive) | -0.115 | 16.6 (active) | 2.82 (inactive) | 0.467 (inactive) | -0.236 (inactive) | 1.21 | 1.06 (inactive) | 1.39 (inactive) | 2.59 |
| COC(=O)[C@@]1(Cc2ccc(F)cc2)[C@H]2c3cc(C(=O)N(C)C)n(CCF)c3C[C@H]2CN1C(=O)c1ccccc1 | 1.28 (inactive) | -0.012 | 2.02 (inactive) | -0.771 (inactive) | -1.04 (inactive) | -1.29 (inactive) | 0.456 | 0.532 (inactive) | 0.864 (inactive) | -3.46 |
| C=CCC(OC(C)=O)[C@@H]1[C@@H](N(Cc2cccc3ccccc23)C(=O)c2ccc(C)cc2)c2cc(OCCCO)ccc2N1C(=O)Cc1ccc2ccccc2c1 (stereo not given in full) | 2.62 (inactive) | 0.167 | 0.483 (inactive) | -0.407 (inactive) | -0.419 (inactive) | -1.2 (inactive) | 2.14 | -2.56 (inactive) | 1.08 (inactive) | 2.41 |
| COc1cc(CO)cc(I)c1O[C@H]1C=C(C(=O)NCCO)C[C@@H](N(CCN2CCOCC2)C(=O)C2CCCO2)[C@@H]1O (stereo not given in full) | 2.39 (inactive) | -0.245 | 0.961 (inactive) | -0.339 (inactive) | 0.483 (inactive) | 0.108 (inactive) | 0.545 | -0.842 (inactive) | 0.225 (inactive) | 0.235 |
| COC(=O)C(CC#Cc1ccc2c(c1)[C@]1(C(=O)N2)[C@H](c2ccc(OCCO)cc2)N2[C@H](c3ccccc3)[C@H](c3ccccc3)OC(=O)[C@H]2[C@@H]1C(N)=O)C(=O)OC | -0.763 (inactive) | 0.0319 | 3.9 (inactive) | 1.36 (inactive) | -0.623 (inactive) | 0.615 (inactive) | -0.359 | 1.56 (inactive) | 0.784 (inactive) | 0.345 |
| CC(=O)NCCCC[C@@H]1NC(=O)[C@H]2C[C@@H](C(=O)NCCCCCN)[C@@H](c3ccc(O)cc3)N2C1=O | -0.556 (inactive) | 0.302 | 0.537 (inactive) | 0.33 (inactive) | 0.0814 (inactive) | 0.302 (inactive) | -0.413 | 0.178 (inactive) | -1.24 (inactive) | 1.01 |
